Among the data in the supplement of paper PMC3484114 are cell growth values, retold here.

± gives the standard deviation.

This assay concerns OVCAR-3-derived ovarian cancer stem-like cells (spheroids). The experiment in a line: cell growth relative to untreated control; higher = more growth (less inhibition). The settings on record: 2.29 µM; 96 h. A digest of the protocol: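 Percent growth was calculated against untreated wells once blanks were subtracted and Grubbs outliers removed. The cells were OVCAR-3 spheroid-derived stem-like cells, trypsinized and plated at 50,000 cells/mL in stem cell medium on ultra-low attachment 96-well plates for a 24 h preincubation. They were then exposed to compounds at 2.29 uM for 96 h at 37°C, 5% CO2, in 4 replicate wells, and viability was measured by TOX8 resazurin fluorescence (ex 560/em 590 nm) after 4 h.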

`Cc1ccccc1NC(=O)C(=O)C(C#N)c1ccccc1C` (centres undefined): the cell growth amounted to 7.3 ± 3.2%.
For `COc1c2c(c(OC)c3c1c(=O)c1ccccc1n3C)OCO2` the value was 97.8 ± 12%; for `CC(C)c1ccc(O)c(=O)cc1`, 66.5 ± 20%; for `Cc1ccccc1NC(=O)C(=O)C(C(=O)c1ccccc1F)C1OC(=O)c2ccccc21` (centres undefined), 94.9 ± 13%.
Next, `COc1cc(C(O)CCBr)c(OC)cc1C` (centres undefined): 86.9 ± 26%.
For `O=C1C=CC(CC(=O)c2ccc3ccccc3c2)O1` (centres undefined) the value was 112 ± 18%.
Molecule `O=C(NC1=C(Cl)C(=O)c2ccccc2C1=O)C(=O)C(C(=O)c1ccc2ccccc2c1)C1OC(=O)c2ccccc21` (centres undefined) had a cell growth of 89.6 ± 20%.
For `C=C(NC(=O)C(=C)NC(=O)c1csc(C2=N[C@@H]3c4csc(n4)C4NC(=O)c5csc(n5)C([C@](C)(O)[C@@H](C)O)NC(=O)[C@H]5CSC(=N5)/C(=C/C)NC(=O)C(C(C)O)NC(=O)c5csc(n5)C3(CC2)NC(=O)[C@H](C)NC(=O)C(=C)NC(=O)C(=C)NC(=O)C(C(C)C)N[C@@H]2C=Cc3c([C@@H](C)O)cc(nc3[C@H]2O)C(=O)OC4C)n1)C(N)=O` (some centres undefined) the value was 56.7 ± 21%; for `CNC(=O)c1cc(NC(=O)N(CCC#N)CCN(C(=O)N[C@@H](Cc2ccccc2)C(=O)N[C@@H](CC(C)C)C(=O)NC)c2ccccc2)ccc1OC`, 98.9 ± 15%.
On to `C/C(=N\NC(=S)N(C)C)c1ccccn1.[Cu][Br]`, for which the cell growth turned out to be 11.1 ± 5.9%.
Next, `Nc1ncnc2c1ncn2[C@@H]1O[C@H](CO)C[C@H]1O`: 89.8 ± 18%; `O=[N+]([O-])c1ccccc1S(=O)(=O)c1ccccc1[N+](=O)[O-]`: 77.1 ± 18%; `CC(=O)OCc1cc(=O)n(C)c2c3c4c(cc12)c(C)cc(=O)n4CO3`: 95.1 ± 21%.
For `O=C(N=Nc1c(O)[nH]c2ccccc12)c1ccccc1O` the value was 105 ± 11%.
